ELG1 genotox: inducers of genotoxicity in HEK293T ELG1-luciferase cells | actives 1.3% (n = 330,000) | HEK293T ELG1-luciferase reporter, luminescence, 16 h | AID 504466 | Potency, µM (top dose mostly 46 µM), without a hit: top-dose activity change, positive = activation, actives largely listed as activators; further: % of control where 0% means no effect; nearly all actives have a fitted effect of over 60% in size
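Step 1: seed 2,000 HEK293T ELG1-luciferase cells per well. Step 2: add compound or DMSO, incubate 16 hr at 37 °C. Step 3: ONE-Glo, 30 min at room temperature, read luminescence.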
SMN2 splice up: SMN2 splice variant enhancement; Potency, µM (doses to about 46.1 µM), inactives show at the top dose activity change, positive = activation, most hits filed as activators; HEK293 SMN2-luciferase splicing reporter, luminescence, 30-36 h; actives 2.8% (n = 210,000); AID 1458; further: % of control where 0% means no effect; nearly all actives have a fitted effect of over 55% in size
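qHTS luciferase splicing reporter: luminescence rises when SMN2 exon 7 is included in transfected HEK293 cells. Compound exposure lasted 30-36 h at 37C, with 4.5 mM final sodium butyrate as control, followed by a ONE-Glo read.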
Luc counter: Kinase-Glo luciferase inhibition (counter-screen) | Kinase-Glo luciferase, ATP luminescence, 8 min | actives 0.28% (n = 200,000) | AID 1379 | Potency, µM (titrated, usually from 38.3 µM), without a hit: top-dose activity change, negative = inhibition, usual class: inhibitors; further: on the % scale 0 is the no-effect control and ±100 the full control effect; nearly all actives have a fitted effect of over 60% in size
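Light output from Kinase-Glo luciferase with luciferin and 10 uM ATP in 50 mM imidazole pH 7.2, KCl, MgCl2, Tween 20, BSA; compound pin-delivered, 8-min ambient incubation, then luminescence read.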
FLuc counter: firefly luciferase modulation, counter-screen for miR-21 project | P08659 | purified FLuc, Km substrates, luminescence inhibition | Potency, µM (highest dose often 57.5 µM), for inactives: top-dose activity change, negative = inhibition, most hits filed as inhibitors | actives 6.9% (n = 360,000) | AID 588342;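 further: plate controls were vehicle for no effect and reference inhibitor for full effect; nearly all actives have a fitted effect of over 55% in size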
Target sequence (P08659 whole entry, looked up): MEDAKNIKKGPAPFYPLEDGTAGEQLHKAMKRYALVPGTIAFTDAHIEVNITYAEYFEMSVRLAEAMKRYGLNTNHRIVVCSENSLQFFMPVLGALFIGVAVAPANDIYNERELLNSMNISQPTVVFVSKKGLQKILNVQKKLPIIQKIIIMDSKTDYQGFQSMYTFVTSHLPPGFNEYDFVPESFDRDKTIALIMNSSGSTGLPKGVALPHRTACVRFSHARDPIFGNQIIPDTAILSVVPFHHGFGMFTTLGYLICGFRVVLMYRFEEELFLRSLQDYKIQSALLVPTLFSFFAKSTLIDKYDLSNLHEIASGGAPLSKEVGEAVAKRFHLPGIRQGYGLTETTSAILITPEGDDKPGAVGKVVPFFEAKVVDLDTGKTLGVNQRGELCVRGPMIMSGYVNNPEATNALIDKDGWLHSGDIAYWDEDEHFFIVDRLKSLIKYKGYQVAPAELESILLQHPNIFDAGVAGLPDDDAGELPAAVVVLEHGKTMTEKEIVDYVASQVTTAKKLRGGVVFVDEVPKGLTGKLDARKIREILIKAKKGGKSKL
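Biochemical qHTS of compounds, final roughly 60 µM downward over six points, against 10 nM purified firefly luciferase using Km concentrations of substrates (10 uM D-luciferin, 10 uM ATP) in Tris acetate pH 7.5 buffer; luminescence output.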
NPC1 prom act: NPC1 promoter activation. Huh7 NPC1 promoter luciferase reporter, 24 h. AID 485313. Potency, µM (titrated, usually from 9.22 µM), without a hit: top-dose activation, most hits filed as activators. actives 2.4% (n = 320,000); further: % of control where 0% means no effect; nearly all actives have a fitted effect of over 60% in size
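Luminescence from an NPC1 promoter-driven luciferase reporter in stably transfected Huh7 cells was measured after 24 h compound treatment at 37 °C, followed by 10 min ambient incubation with luciferase detection reagent.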
Rab9 promoter act: activates the Rab9 promoter. Huh7 Rab9 promoter-luciferase reporter, luminescence, 24 h. Potency, µM (highest dose often 9.22 µM), inactives show at the highest dose activation, negative = inhibition, most hits filed as activators. actives 2.8% (n = 320,000). AID 485297; further: % of control where 0% means no effect; nearly all actives have a fitted effect of over 60% in size
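Huh7 cells stably carrying a Rab9 promoter-luciferase reporter, 1500 cells per well in OP-MEM I with 10% FBS, treated with compound 24 hours at 37C. Luciferase activity read by luminescence after 10 minutes with Amplite reagent.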
* hit, by the source's call; ? = inconclusive; · = no result shown; [ ] = remark or other dose. Compounds with a hit are over-represented: about 7.5% of the library has one in this group of screens. The call rests on the fitted dose curve; in most records, active means well fitted curve in the direction sought with a large enough effect; inconclusive means small, poorly fitted or top-dose-only effect, or another doubt; inactive means no such curve, though single readings can be large; an effect the other way counts as inactive or inconclusive. Potency means the concentration at half of the fitted maximal effect.

SMILES | ELG1 genotox | SMN2 splice up | Luc counter | FLuc counter | NPC1 prom act | Rab9 promoter act
COc1ccc(/C=C2\SC(=S)N(CCC(=O)Nc3cccc(C(=O)O)c3)C2=O)cc1 | 8% | · | · | 5.4µM* | 18% | 2%
COc1cccc(Cn2ncc3c4sc(Br)cc4n(C)c3c2=O)c1 | · | · | · | 1% | -5% | -1%
O=C(O)c1cccc(N/N=C(\N=Nc2ccccc2)c2ccccc2)c1 | ? | · | · | 17µM* | ? | ?
Cc1ccc(-c2nc(N/N=C/c3cccc([N+](=O)[O-])c3)c3ccccc3n2)cc1 | 0% | 5% | -5% | 0.54µM* | ? | -3%
O=C(Cn1cc(Cl)ccc1=O)c1ccc(Cl)cc1 | 5% | 22% | 2% | -2% | -1% | 0%
Cc1ccc(-c2nc(CCNC(=O)c3ccco3)cs2)cc1 | -9% | · | · | 17µM* | -10% | -2%
O=C(NCc1ccco1)c1c[nH]c2ccc(S(=O)(=O)Nc3ccc(F)cc3F)cc2c1=O | · | -9% | · | ? | · | ·
Fc1ccccc1OCCSc1ncnc2nc[nH]c12 | ? | ? | -2% | ? | 26% | ?
COc1ccc(C(=O)COC(=O)CN2C(=O)c3ccccc3C2=O)c(OC)c1 | 4% | · | · | -2% | 2% | 13%
Cc1ccc(C)c(Nc2nn3c(=O)c4ccc(C(=O)NCc5cccs5)cc4nc3s2)c1 | · | · | · | -6% | · | ·
CCCc1nnc(NC(=O)Nc2ccccc2Cl)s1 | · | 16µM* | · | ? | · | ·
Cc1ccc(C(=O)N/N=C/c2ccoc2)cc1C | ? | · | · | 27µM* | ? | ?
COc1ccc(NC(=O)c2ccc(-c3ccccc3Cl)o2)cc1 | ? | 18µM* | -3% | 9.5µM* | ? | ?
CCCCNC(=O)c1nnn(-c2ccccc2)c1N | ? | 13µM* | 0% | ? | ? | ?
N#C/C(=C\c1ccc(OCc2ccc(Cl)cc2Cl)cc1)c1nc2ccccc2[nH]1 | · | -2% | · | -7% | · | ·
CC1CN(C(=O)c2ccc(COc3ccccc3Cl)o2)CC(C)O1 (stereo not given) | -2% | · | · | -3% | -1% | -3%
NS(=O)(=O)c1cccc(NC(=O)/C=C/c2cccs2)c1 | 17% | ? | -4% | 7.6µM* | ? | ?
Oc1[nH]c2ccc(Br)cc2c1N=Nc1ccc(F)cc1 | 3% | · | · | 2% | 6% | -1%
Cc1cccc(NC(=O)CCNS(=O)(=O)c2ccc3[nH]c(=O)oc3c2)c1 | 1% | · | · | 7% | -2% | -10%
O=C(CCS(=O)(=O)c1ccccc1)NC1CCCCC1 | 15µM* | · | · | 17µM* | 25% | ?
FC(F)(F)c1ccc(-c2noc(-c3ccccc3Br)n2)cc1 | · | · | · | 11µM* | · | ·
O=C(N/N=C/c1cccc(F)c1)c1csc2c1CCCC2 | ? | 14µM* | -1% | 4.8µM* | 1µM* | 1.3µM*
COc1ccccc1-c1cnn2c(NC3CCCC3)cc(C)nc12 | ? | · | · | 1.9µM* | ? | 2.8µM*
COc1ccc(/C=C2\SC(=S)N(CCCC(=O)Nc3ccccc3C(=O)O)C2=O)cc1OC | -1% | · | · | 3% | 6% | 3%
CCCCNc1nc(N)nc(-c2cc(Cl)ccc2O)n1 | ? | 6.3µM* | -1% | 9.5µM* | 3.5µM* | 2.8µM*
SMILES | ELG1 genotox | SMN2 splice up | Luc counter | FLuc counter | NPC1 prom act | Rab9 promoter act
O=C(/C=C/Nc1cccc([N+](=O)[O-])c1)c1cccs1 | ? | 16µM* | -11% | 1.7µM* | 21% | 3.2µM*
CCc1ccc(C(=O)COC(=O)CNC(=O)C2CCCCC2)cc1 | 3% | · | · | 0.85µM* | -1% | 25%
O=C(O)c1cccc(N2C(=O)C3C4C=CC(C4=C(c4ccccc4)c4ccccc4)C3C2=O)c1 (stereo not given) | 0% | -23% | 2% | -19% | -9% | 0%
Nc1nnc(-c2ccncc2)s1 | 0% | 24% | -5% | 6% | -5% | 3%
Cc1cccc(CNc2cc(-c3ccccc3C)ncn2)c1 | · | -14% | -4% | · | · | ·
COc1ccc(N2C(=O)c3ccccc3NC2c2ccc(OC)c(CSc3ccccn3)c2)cc1 (stereo not given) | ? | ? | 2% | ? | ? | 25%
Cc1ccc2[nH]c(=O)c3cc(C(=O)NCc4cccc(Cl)c4)sc3c2c1 | · | -1% | · | 1% | · | ·
O=C(NC1CCCCCC1)C(=S)NCCc1ccccc1 | 8% | 23% | -1% | ? | 10% | 26%
Cc1ccccc1C(=O)Nc1ccccc1-c1nc(-c2ccccc2)no1 | · | · | · | -6% | · | ·
CC1CCCCC1NC(=O)CSc1nnc(COc2ccccc2Cl)o1 (stereo not given) | 1% | 7% | -1% | 21µM* | 3% | 3%
Cc1ccccc1-c1nc2sc3c(c2c(=O)o1)CCC3 | 3% | 33% | -17% | 2.4µM* | -2% | 4%
N#C/C(=N\Nc1ccccc1)C(=N)N1CCOCC1 | 1% | 76% | 6% | ? | 5% | 5%
O=C(NCC1COc2ccccc2O1)c1cc2ccccc2o1 (stereo not given) | 16% | 23% | -1% | 13µM* | 8% | 6%
COc1ccc(CC(=O)N2CCN(c3ccccn3)CC2)cc1 | 0% | 12% | 4% | 1% | -5% | 2%
Cc1cc(C)nc(N/N=C/c2ccco2)n1 | 10% | ? | 9% | ? | 10% | -3%
CC(=O)C1C(c2ccc([N+](=O)[O-])cc2)c2c(noc2C)CC1(C)O (stereo not given) | -1% | · | · | 2% | -2% | 1%
Cn1c(C(=O)NCCc2c[nH]c3ccccc23)cc2sccc21 | 15µM* | 25% | 2% | 12µM* | ? | ?
COc1cccc(CNC(=O)c2ccc(CNS(=O)(=O)c3ccc(C)cc3)cc2)c1 | · | · | · | -9% | · | ·
COc1ccc(-c2nc3ccccn3c2NCc2ccc3c(c2)OCO3)cc1 | 14% | 14µM* | -4% | 4.8µM* | ? | ?
O=C(Nc1ccc(NC(=O)c2cccs2)c(Cl)c1)c1cccs1 | ? | · | · | 17µM* | ? | ?
Cc1cc(C)nc(Nc2ccc(C(=O)O)cc2)n1 | ? | 11µM* | 16% | 15µM* | 3.5µM* | 1.8µM*
CCCCN1C(=O)c2ccc(C(=O)Nc3cccc(C)c3C)cc2C1=O | 11% | -6% | 4% | 0% | 1% | -4%
COc1ccc(NC(=O)C(=O)c2cn(CC(=O)N3CCOCC3)c3ccccc23)cc1OC | -1% | · | · | ? | 0% | -1%
COc1ccccc1C(=O)NC(=S)N1CCCc2ccccc21 | 10% | -87% | -3% | 21µM* | -17% | 8%
Cc1ccc(S(=O)(=O)N/N=C\c2ccc3c(c2)OCO3)cc1 | 2% | 9% | 1% | 15µM* | -5% | 5%
N#CC(Cc1ccccc1OC(F)F)c1nc2ccccc2[nH]1 (stereo not given) | 1% | 3% | -2% | 1% | -3% | -2%

Screening data: PubChem BioAssay, National Center for Advancing Translational Sciences (NCATS)
